ELG1 repair inh = qHTS screen for small molecules that inhibit ELG1-dependent DNA repair in human embryonic kidney (HEK293T) cells expressing luciferase-tagged ELG1; AID 504467, 2011; 2.3% of 330,000 active; HEK293T ELG1-luciferase reporter, luminescence, 16 h; DNA damage induced by 5-fluorouridine; Potency, µM (highest dose often 46.1 µM), without a hit: at the top dose activity change, negative = inhibition, most hits filed as inhibitors; note: potency is the fitted concentration of half-maximal effect; % is set by controls: 0 for no effect and ±100 for the full control effect; nearly all actives have a fitted effect of over 55% in size
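Reporter activity after DNA damage by 5-fluorouridine is monitored. Compound-treated cells incubate 16 hr at 37 °C, then ONE-Glo is added for 30 min before luminescence reading.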
Giardia kill = Small Molecules that selectively kill Giardia lamblia: qHTS. activity change, % at 7.66 µM, hits read low. AID 540267, 2011. 0.15% of 340,000 active. Giardia lamblia trophozoite viability; in the data active = activity change below about -80%; inconclusive = between about -30% and that limit;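 note: parasites exposed to compound for two days anaerobically before the ATP read; % is set by controls: 0 for no effect and ±100 for the full control effect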
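Compounds were tested on trophozoites seeded at 100 cells/well and held 48 hrs at 37 deg C anaerobically. An ATP-based luminescent kit measured the remaining live cells.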
p53 reactivator = qHTS assay for re-activators of p53 using a Luc reporter. H1299 p53-A138V BP100-luciferase reporter, luminescence, 24 h. Potency, µM (series often up to 92.2 µM), without a hit: top-dose activity change, positive = activation, actives largely listed as activators. 0.063% of 320,000 active. AID 504706, 2011; note: potency is the fitted concentration of half-maximal effect; % of control where 0% means no effect; nearly all actives have a fitted effect of over 45% in size
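p53-null H1299 cells stably carrying temperature-sensitive p53-A138V and a BP100-luciferase reporter were pinned with compounds (4-point, 1:5 series) and held 24 hrs at 37 deg C. Luminescence was read 10 min after detection reagent.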
RORg inh = qHTS for inhibitors of ROR gamma transcriptional activity; Nuclear receptor ROR-gamma (Mus musculus), P51450; Drosophila S2 Gal4-RORgamma UAS-luciferase reporter, 20 h; Potency, µM (highest dose often 53.6 µM), without a hit: at the top dose activity change, negative = inhibition, most hits filed as inhibitors; 5.4% of 310,000 active; AID 2551, 2010; note: potency is the fitted concentration of half-maximal effect; % is set by controls: 0 for no effect and ±100 for the full control effect; nearly all actives have a fitted effect of over 60% in size
Target sequence (P51450 whole entry, looked up, the tested form may be a part): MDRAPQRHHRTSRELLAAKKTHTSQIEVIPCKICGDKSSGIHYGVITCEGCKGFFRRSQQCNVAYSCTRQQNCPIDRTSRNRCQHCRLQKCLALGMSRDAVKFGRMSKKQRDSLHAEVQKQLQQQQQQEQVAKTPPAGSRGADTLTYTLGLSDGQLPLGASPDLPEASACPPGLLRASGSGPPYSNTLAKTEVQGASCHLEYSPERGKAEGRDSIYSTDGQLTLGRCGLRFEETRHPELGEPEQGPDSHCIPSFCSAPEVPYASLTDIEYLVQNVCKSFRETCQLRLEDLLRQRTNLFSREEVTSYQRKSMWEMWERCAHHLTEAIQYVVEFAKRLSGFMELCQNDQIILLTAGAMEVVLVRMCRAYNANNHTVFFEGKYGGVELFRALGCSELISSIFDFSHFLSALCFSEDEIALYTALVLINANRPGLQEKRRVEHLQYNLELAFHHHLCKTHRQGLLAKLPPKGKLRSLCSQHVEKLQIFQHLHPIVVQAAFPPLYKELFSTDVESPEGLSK
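Using a luciferase readout, inhibitors were identified by reduced reporter activity in Drosophila cells coexpressing a copper-inducible Gal4–ROR gamma fusion and UAS-driven Photinus luciferase, incubated 20 hr after 700 uM copper sulfate.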
VP16 counter = VP16 counterscreen qHTS for inhibitors of ROR gamma transcriptional activity | Potency, µM (titrated, usually from 53.6 µM), for the others: at the top dose activity, negative = inhibition, actives largely listed as inhibitors | Drosophila S2 Gal4-VP16 UAS-luciferase, luminescence, 20 h | 3.5% of 310,000 active;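 note: Gal4-VP16 expression switched on by copper sulfate through the metallothionein promoter; potency is the fitted concentration of half-maximal effect; % is set by controls: 0 for no effect and ±100 for the full control effect; nearly all actives have a fitted effect of over 50% in size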
BRCA1 expr act = qHTS Assay to Identify Small Molecule Activators of BRCA1 Expression. 1.1% of 380,000 active. MCF7-BRCA1-FFLuc reporter, luminescence, 48 h; response scale: scaled: vehicle 0%, 10 µM genistein 100%. Potency, µM (series often up to 46.1 µM), inactives show at the top dose activation, usual class: activators; note: potency is the fitted concentration of half-maximal effect; nearly all actives have a fitted effect of over 80% in size
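MCF7 cells carrying a BRCA1-firefly luciferase reporter (2000 cells/well, phenol-red free MEM) were attached for 2 h at 37 °C, then given compounds for 48 h. Luminescence was read 15 min after luciferase reagent; activity normalized to genistein (10 microM) and DMSO.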
An asterisk follows results filed as active; u = inconclusive; x = not tested or not shown; [ ] = dose if it differs, or a comment. Hits are enriched below; roughly 7.6% of the tested compounds scored in any of these assays. Unless noted, calls come from the whole dose curve; as a rule, active = well fitted curve in the direction sought with a large enough effect; inconclusive = small, poorly fitted or top-dose-only effect, or another doubt; inactive = no such curve, though single readings can be large; an effect the other way counts as inactive or inconclusive.

SMILES | ELG1 repair inh | Giardia kill | p53 reactivator | RORg inh | VP16 counter | BRCA1 expr act
Cc1ccc(NC(=O)C2CCN(C(=O)OC(C)(C)C)CC2)cc1S(=O)(=O)N1CCCCC1 | u | 3.0 | -3.6% | x | x | -19.5%
CN(CC(=O)Nc1ccccc1Cl)S(=O)(=O)c1ccc(C(=O)N2CCOCC2)s1 | x | x | x | x | x | -4.3%
Cc1cccc(NC(=S)N2CCN(S(=O)(=O)c3cccc(F)c3)CC2)c1 | -1.7% | 35.9 | -9.5% | 11.2µM* | 1.5% | -17.9%
C=C(C)COc1ccc(-c2nc(N)ncc2Oc2ccccc2OC)c(O)c1 | -6.9% | 1.7 | -13.1% | 16.7% | -11.3% | -81.9%
COc1ccc(N2CCN(C(=O)C3(S(=O)(=O)c4ccc(C)cc4)CC3)CC2)cc1 | -10.6% | -22.2 | 1.1% | -14.9% | 6.2% | -8.6%
Nc1ccccc1C#CC(=O)c1ccccc1 | -1.4% | 14.1 | -14.4% | 7.08µM* | 7.08µM* | -103.0%
Cc1cc(C)c(CN2CCN(C(=O)Cn3ccc(N)nc3=O)CC2)c(C)c1 | 12.3% | 12.0 | -11.3% | x | x | 0.0%
CCCc1cc(C(=O)NNC(=S)NCc2ccccc2)cs1 | x | -8.9 | x | 4.47µM* | u | 0.9%
O=C1c2ccccc2C(=O)c2c1ncn2-c1ccccc1 | -22.2% | -6.1 | 26.6% | 11.2µM* | u | -91.2%
CCC(NC(=S)NC1CCCCC1)c1ccc(C)cc1 (centres undefined) | -27.2% | x | 6.3% | 2.82µM* | 5.01µM* | x
CC1(C)CC(=O)C(=Cc2cn(-c3ccccc3)nc2-c2ccccc2)C(=O)C1 | x | -5.4 | x | x | x | 6.0%
Cc1c(O)ccc2c(CN3CCN(C/C=C/c4ccccc4)CC3)cc(=O)oc12 | 18.3µM* | -0.6 | -10.9% | 28.7% | -9.4% | -60.7%
O=C1[C@@H]2Cc3c([nH]c4ccccc34)C(c3cccc(Br)c3)N2C(=O)CN1C1CCN(Cc2ccccc2)CC1 (some centres undefined) | u | 9.2 | 2.7% | u | u | -100.0%
O=C(NC1=NCCS1)c1ccc(OCC2CCCO2)cc1 (centres undefined) | u | -5.3 | u | u | u | 9.8%
C=CCn1cc(C(=O)OC)c(=O)c2cc(S(=O)(=O)N3CCC(C)CC3)ccc21 | -11.3% | 1.4 | -10.4% | 11.2µM* | -4.3% | 4.2%
CN(c1ccccc1)S(=O)(=O)c1cccc(NC(=O)CSc2nncs2)c1 | u | 0.0 | 14.3% | 36.5% | 22.4µM* | -41.4%
O=C(Nc1ccc(CN2CCOCC2)cc1)c1cccs1 | u | 5.7 | u | -39.9% | -16.2% | 86.2%
Fc1ccc(/C=C2\CCCC3=C2NC(=S)NC3c2ccc(F)cc2)cc1 (centres undefined) | 9.4% | x | -5.6% | 8.91µM* | u | x
COc1cc(/C=N/NC(=O)c2cccc([N+](=O)[O-])c2)cc(OC)c1O | 16.6% | -1.2 | 0.7% | -18.3% | 8.4% | -17.8%
O=C(O)c1ccc2c(c1)C(=O)N(c1cccc(S(=O)(=O)Nc3cccc(C(F)(F)F)c3)c1)C2=O | 10.7% | 0.1 | 1.7% | -1.8% | -5.9% | -9.9%
COc1ccc(S(=O)(=O)N(C)C)cc1NCC(=O)Nc1cccc2ccccc12 | x | 15.3 | x | x | x | -14.5%
CCOc1ccc(-c2nc(CSCC(=O)N3CCN(c4cccc(OC)c4)CC3)c(C)o2)cc1 | u | -16.7 | -3.0% | 11.2µM* | 11.2µM* | -29.4%
COc1cccc(CNc2nc3ccccc3n2CCN2CCCCC2)c1 | -14.0% | 14.0 | -5.1% | -34.4%[10 µM] | 4.4% | -3.1%
O=C(CCN1C(=O)C2C3C=CC(C3)C2C1=O)NCc1cccnc1 (centres undefined) | -0.3% | -25.9 | -5.5% | 0.3% | -3.0% | -23.4%
CCc1ccccc1NCc1nnc2n1CCCCC2 | x | x | x | x | x | 23.4%
SMILES | ELG1 repair inh | Giardia kill | p53 reactivator | RORg inh | VP16 counter | BRCA1 expr act
CC1(C)CC(=O)/C(=C(\O)c2ccccc2)C(=NCCc2ccccc2)C1 | -12.9% | 0.1 | -17.5% | 40.0% | 3.8% | -1.8%
Cc1ccccc1C(=O)NNC(=S)NC(=O)c1cccnc1 | 2.4% | -4.2 | 12.6% | 11.2µM* | u | -20.7%
S=C(NCC1CCCO1)Nc1ccccc1 (centres undefined) | -6.0% | -14.8 | 5.7% | 11.2µM* | -3.1% | 0.8%
Cc1ccc(NC(=O)CSc2nnc(-c3cccnc3)n2-c2ccc(C)cc2)cc1 | u | 34.8 | -8.2% | u | u | -8.1%
CCOC(=O)c1sc2nc(C)nc(SCC(=O)N(CC)C3CCS(=O)(=O)C3)c2c1C (centres undefined) | 16.4µM* | -3.3 | -3.8% | 12.7% | 0.1% | -10.4%
CCOC(=O)CSc1nc2ccccc2c(=O)n1CCN1CCOCC1 | u | -9.5 | -7.7% | -20.7% | -15.1% | 1.2%
CCc1nnc(NC(=O)CSc2ccc(-c3ccc(C)cc3)nn2)s1 | u | -18.1 | -1.8% | 26.9% | -0.3% | 11.2µM*
CC(Nc1nc(=S)nc(Nc2ccc(F)cc2)[nH]1)c1ccccc1 (centres undefined) | -20.8% | 18.8 | -0.2% | u | u | -53.4%
CN(c1ccccc1)S(=O)(=O)c1cccc(NC(=O)c2ccc3ncsc3c2)c1 | 14.6µM* | -0.6 | -4.2% | 29.0% | -19.4% | -59.6%
COc1ccc(S(=O)(=O)NC(CC(=O)NCC2CCCO2)c2ccco2)cc1 (centres undefined) | 11.8% | 1.4 | -1.1% | 28.8% | 22.4µM* | 2.0%
C=CCn1c(O)c(N=NC(=S)Nc2ccccc2F)c2cc(S(=O)(=O)N3CCOCC3)ccc21 | -20.3% | -12.3 | -2.8% | 0.447µM* | 2µM* | -52.9%
Cc1cc(C)cc(NC(=O)c2ccc(NC(=O)C3C4CC5OC(=O)C3C5C4)cc2)c1 (centres undefined) | 1.4% | 7.1 | -5.9% | 7.7% | 7.7% | -3.1%
CN(C)c1ccc(-c2noc(C3CCN(S(=O)(=O)c4cccc(Cl)c4)CC3)n2)cc1 | u | -10.8 | 4.7% | 0.4% | -28.1% | -62.2%
Cc1ccc(S(=O)(=O)N[C@H](C(=O)OCn2nnc3ccccc3c2=O)C(C)C)cc1 | 20.6µM* | -18.1 | 1.6% | 28.6% | -2.4% | -9.8%
O=C(Nc1ccc(S(=O)(=O)Nc2nccs2)cc1)C(F)(F)F | x | -5.0 | x | x | x | -27.0%
Cc1ccc2nc(-c3ccncc3)[nH]c2c1 | u | 8.6 | 17.5% | -15.5% | -5.6% | 2.82µM*
COc1cc(OC)cc(C(=O)Oc2c(CN3CCOCC3)cc(Cl)c3cccnc23)c1 | 16.4µM* | -11.1 | 2.3% | 4.47µM* | 3.16µM* | -26.3%
Cc1cc(C)c(CN2CCN(C(=O)Cn3cnc4c(NCc5ccccc5)ncnc43)CC2)c(C)c1 | 1.03µM* | -28.1 | 2.1% | x | x | -37.7%
O=C(CCCc1ccccc1)NC12CC3CC(CC(C3)C1)C2 | u | 21.9 | x | -6.0% | 1.5% | 2.82µM*

Bioassay records deposited in PubChem by National Center for Advancing Translational Sciences (NCATS).
